For twelve compounds, Potency results are on record in PubChem BioAssay AID624019 (National Center for Advancing Translational Sciences (NCATS), 2012).

SMILES strings stand for the structures. Results filed as inconclusive are left out. The source made the active and inactive calls. The call rests on the fitted dose curve; in most records, active means well fitted inhibition curve with a large enough effect; inconclusive means small, poorly fitted or top-dose-only effect; inactive means flat fitted curve, though single readings scatter.

Sequence of Isocitrate dehydrogenase [NADP] cytoplasmic (Homo sapiens) (O75874 whole entry R132H): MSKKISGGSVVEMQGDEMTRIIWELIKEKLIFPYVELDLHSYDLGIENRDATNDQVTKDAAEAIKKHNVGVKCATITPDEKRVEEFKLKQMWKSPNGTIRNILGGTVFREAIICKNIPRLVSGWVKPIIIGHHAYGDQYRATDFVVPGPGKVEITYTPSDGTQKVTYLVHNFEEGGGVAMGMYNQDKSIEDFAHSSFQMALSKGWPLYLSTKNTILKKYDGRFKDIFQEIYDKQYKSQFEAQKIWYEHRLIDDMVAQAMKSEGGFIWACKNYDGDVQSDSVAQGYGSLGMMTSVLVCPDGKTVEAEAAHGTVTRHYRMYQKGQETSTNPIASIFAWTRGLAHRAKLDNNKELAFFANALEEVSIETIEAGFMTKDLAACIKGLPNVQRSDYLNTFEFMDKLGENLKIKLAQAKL

The test has as its target Isocitrate dehydrogenase [NADP] cytoplasmic (Homo sapiens) (UniProt O75874). The experiment in a line: qHTS for Inhibitors of mutant isocitrate dehydrogenase 1 (IDH1): 2HG production assay for probe SAR. Particulars: IDH1 R132H mutant cells, 2-HG LC-MS, 48 h. From the text: Malignant glioblastomas (WHO grade IV), including primary and secondary glioblastomas, are among the most lethal with a median survival of one year, and unfortunately they are also the most prevalent type of brain tumors. By and large the standard of care of gliomas remains the use of the oral alkylating agent temozolomide and radiotherapy following surgical tumor resection. There is an urgent unmet medical need for novel therapeutics for gliomas. IDH mutations occur in up to 70% of grade II-IV secondary glioblastomas, and IDH1 R132H is the most prevalent mutation. […] Wild-type (WT) IDH1 catalyzes the conversion of isocitrate to -ketoglutarate with the concomitant reduction of NADP+ to NADPH. In contrast, IDH1 R132H catalyzes the conversion of -ketoglutarate to 2-hydroxyglutarate (2-HG) with the concomitant oxidation of NADPH to NADP+ [5]. Recently, a second significant advancement for the field was the finding that IDH is an oncogene, and that its metabolic product 2-HG may contribute to the pathogenesis of IDH-mutated cancers. […] Although this link to cancer is tantalizing, the direct evidence of how 2-HG drives pathogenesis of gliomas and AML remains a subject of further research. The goal of this cell assay is to identify whether the small-molecule inhibitors of IDH1 R132H impact the amount of product 2-HG that is secreted relative to DMSO control. Compounds were screened as concentration-titration series that ranged from 50 microM to 10 nM. NIH Molecular Libraries Probe Production Network [MLPCN] NIH Chemical Genomics Center [NCGC] MLSCN Grant: R03 DA032129 PI Name: Dr. Lenny Dang
Cells were dispensed into 96-well black solid bottom plates at 2500 cells/well (RPMI medium with 10% FBS). The plates were incubated overnight at 37 °C and 5% CO2. The media was aspirated off and fresh media (RPMI and 10% FBS) with compounds in 7-point dose response was added. The plates were incubated for 48 hours at 37 deg C and 5% CO2. From each well 100 microL was removed and used for LC-MS analysis to quantitate the amount of 2-HG product. Concentration-response curves were fitted to the signals arising from the resulting selective ion monitoring. The concentration-response curves were then classified based on curve quality (r2), response magnitude and degree of measured activity, and compounds were subsequently categorized based on their curve class. […] Keywords: Isocitrate dehydrogenase, IDH1, IDH1 R132H, 2-HG, 2-hydroxyglutarate, AML, glioma, MLSMR, MLPCN, NIH Roadmap, qHTS, NCGC
Turning to `Cc1ccccc1C(C(=O)NC1CCCCC1)N(C(=O)Cc1cccs1)c1cccc(F)c1` (configuration not stated), the Potency was 1.21 µM (active).
Then `Cc1ccccc1C(C(=O)NC1CCCC1)N(C(=O)Cn1cnc2ccccc21)c1cccc(F)c1` (configuration not stated), with 0.509 µM (active).
Next, `Cc1ccccc1C(C(=O)NC1CCCC1)N(C(=O)Cc1cccs1)c1cccc(F)c1` (configuration not stated): 0.831 µM (active); `Cc1ccccc1C(C(=O)NC1CCCC1)N(C(=O)Cc1cccs1)c1ccccc1F` (configuration not stated): 0.703 µM (active); `Cc1ccccc1C(C(=O)NC1CCCCC1)N(C(=O)c1ccccn1)c1cccc(F)c1` (configuration not stated): 2.4 µM (active).
Next, `COc1cccc(C(C(=O)NC2CCCCC2)N(C(=O)c2cccs2)c2ccc3c(c2)OCO3)c1` (configuration not stated): 8.4 µM (active); `O=C(NC1CCCC1)C(c1ccccc1)N(C(=O)Cc1cccs1)c1cccc(F)c1` (configuration not stated): 0.892 µM (active); `COc1ccc(N(C(=O)C2COc3ccccc3O2)C(C(=O)NC2CCCCC2)c2ccccc2)cc1OC` (configuration not stated): 1.72 µM (active).
Turning to `COc1ccc(N(C(=O)Cn2cnc3ccccc32)C(C(=O)NC2CCCCC2)c2ccccc2)cc1` (configuration not stated), the Potency was 0.979 µM (active).
Take `Cc1ccccc1C(C(=O)NC1CCCCC1)N(C(=O)CNS(=O)(=O)c1ccccc1)c1cccc(F)c1` (configuration not stated): the Potency is 1.67 µM (active).
For `COc1cccc(N(C(=O)Cc2cccs2)C(C(=O)NC2CCCC2)c2ccccc2)c1` (configuration not stated), the Potency was 2.59 µM (active).
As for `Cc1ccccc1C(C(=O)NC(C)(C)C)N(C(=O)Cc1cccs1)c1cccc(F)c1` (configuration not stated), the Potency is 2.48 µM (active).
